High-throughput results: PubChem, National Center for Advancing Translational Sciences (NCATS)
HP1b binding inh – blocks HP1-beta chromodomain binding to methylated histone tails; P83916; AlphaScreen HP1-beta / biotin-H3K9me3 peptide binding; Potency, µM (highest dose often 114 µM), inactives show top-dose activity change, negative = inhibition, actives largely listed as inhibitors; 0.56% of 390,000 active; note: nearly all actives have a fitted effect of over 70% in size
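HP1-beta protein (50 nM final) preincubated 30 min at room temperature with biotinylated H3(1-18)K9me3 peptide (50 nM) in PBS pH 7.4, 0.01% Tween-20, then compound added for 30 min. AlphaScreen streptavidin donor/nickel chelate acceptor beads (10 ug/mL final), 30 min dark, luminescence read.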
GLS inh – inhibitors of human glutaminase (GLS); GLS enzymatic activity, qHTS titration; Potency, µM (series often up to 45.5 µM), for inactives: at the highest dose activity change, negative = inhibition, actives largely listed as inhibitors; 0.21% of 410,000 active; AID 624170; note: % is set by controls: 0 for no effect and ±100 for the full control effect
Target sequence (O94925 whole entry, looked up): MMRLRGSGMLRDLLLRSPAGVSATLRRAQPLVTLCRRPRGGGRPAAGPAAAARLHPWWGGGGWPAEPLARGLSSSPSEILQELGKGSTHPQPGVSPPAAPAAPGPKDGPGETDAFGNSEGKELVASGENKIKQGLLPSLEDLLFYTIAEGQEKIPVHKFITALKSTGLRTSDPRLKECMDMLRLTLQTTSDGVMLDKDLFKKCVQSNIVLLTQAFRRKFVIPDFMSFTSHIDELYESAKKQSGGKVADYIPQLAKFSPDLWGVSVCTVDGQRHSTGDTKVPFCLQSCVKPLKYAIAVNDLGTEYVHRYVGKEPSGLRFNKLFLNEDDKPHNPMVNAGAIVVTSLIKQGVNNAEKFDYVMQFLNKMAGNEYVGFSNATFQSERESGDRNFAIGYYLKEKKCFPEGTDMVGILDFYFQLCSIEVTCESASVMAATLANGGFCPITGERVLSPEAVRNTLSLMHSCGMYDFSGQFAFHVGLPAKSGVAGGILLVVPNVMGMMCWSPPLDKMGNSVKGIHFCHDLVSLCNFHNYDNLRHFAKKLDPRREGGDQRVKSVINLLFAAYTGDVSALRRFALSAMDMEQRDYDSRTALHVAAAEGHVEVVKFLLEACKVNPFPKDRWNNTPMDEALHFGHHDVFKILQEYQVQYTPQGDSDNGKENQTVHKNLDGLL
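Assay buffer: 45 mM KH2PO4 pH 8.2, 0.02% Tween-20. hKGA acts on L-glutamine (1 mM solution added); product glutamate is reported by an oxidase/peroxidase Amplex Red coupling, with fluorescence taken at baseline and 30 min.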
BAZ2B inh – BAZ2B (human) inhibition | Q9UIF8 | AlphaScreen BAZ2B-H3K14Ac peptide displacement | Potency, µM (series often up to 114 µM), for inactives: top-dose activity change, negative = inhibition, actives largely listed as inhibitors | 4.4% of 360,000 active; note: % is set by controls: 0 for no effect and ±100 for the full control effect; nearly all actives have a fitted effect of over 60% in size
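Protein-peptide AlphaScreen: BAZ2B 50 nM, b-H3K14Ac 50 nM, 1x PBS pH 7.4 + 0.01% Tween-20. Preincubation 30 min RT; cpd 30 min RT (top 110 uM); beads 20 min RT, light-protected.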
JMJD2A Tudor – blocks the human JMJD2A Tudor domain; O75164; AlphaScreen JMJD2A-Tudor / H3K4me3 peptide binding; Potency, µM (highest dose often 114 µM), without a hit: top-dose activity change, negative = inhibition, actives largely listed as inhibitors; 4.4% of 390,000 active; AID 504339; note: % is set by controls: 0 for no effect and ±100 for the full control effect; nearly all actives have a fitted effect of over 50% in size
G9a inh – inhibitors of human histone lysine methyltransferase G9a | G9a H3K9 monomethylation, AlphaScreen, 2 h | Potency, µM (highest dose often 102 µM), without a hit: at the top dose activity, negative = inhibition, actives largely listed as inhibitors | AID 504332 | 8.8% of 350,000 active; note: % is set by controls: 0 for no effect and ±100 for the full control effect; nearly all actives have a fitted effect of over 75% in size
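Signal arises when biotinylated H3K9 peptide, once monomethylated, bridges streptavidin donor and antibody-captured acceptor beads. Enzyme at 20 nM was preincubated 15 min with test compounds; peptide 500 nM and SAM 20 uM then reacted for 2 h.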
L3MBTL1 inh – inhibitors of human L3MBTL1; Q9Y468; AlphaScreen L3MBTL1–H3K9me1 peptide binding; Potency, µM (series often up to 57.1 µM), inactives show at the top dose activity, negative = inhibition, most hits filed as inhibitors; 0.66% of 230,000 active; AID 485360; note: % is set by controls: 0 for no effect and ±100 for the full control effect; nearly all actives have a fitted effect of over 60% in size
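L3MBTL1 (50 nM) pre-complexed 30 min with biotinylated H3(1-15)K9me1 peptide (75 nM), then compounds added for 30 min at room temperature; AlphaScreen streptavidin donor/nickel chelate acceptor beads (10 ug/mL final) read after 30 min dark incubation.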
* = called active by the depositor; ? = inconclusive; · = no result shown; ! = a repeat was not active; [ ] = remark or other dose. Most compounds without a hit are left out; they make up all but 10% or so of the library. Calls come from the whole dose curve; as a rule, active = well fitted curve in the direction sought with a large enough effect; inconclusive = small, poorly fitted or top-dose-only effect, or another doubt; inactive = no such curve, though single readings can be large; an effect the other way counts as inactive or inconclusive. Potency is the fitted concentration of half-maximal effect.

SMILES	HP1b binding inh	GLS inh	BAZ2B inh	JMJD2A Tudor	G9a inh	L3MBTL1 inh
Cc1cccc(Cn2c(=O)n(CCc3ccccc3)c(=O)c3c(C)c(C)sc32)c1	3%	-3%	-11%	16%	-3%[59 µM]	·
Cc1ccc(NC(=O)CSc2nc(NS(=O)(=O)c3ccccc3)cc(=O)[nH]2)cc1	-18%	3%	?	50µM*	?	·
COc1ccc(N2CCN(C(=O)COC(=O)Cc3c(F)cccc3Cl)CC2)cc1	-13%	26%	?	?	50µM*	-3%
COc1ccc(-c2sc(Nc3ccccc3)n[n+]2C)c(C)c1C	13%	8%	8%[57.1 µM]	-17%	·	-2%
COCCCn1c(C)cc(C(=O)COC(=O)C23CC4CC(CC(O)(C4)C2)C3)c1C	8%	-4%	12%	-18%	1%	-10%
Cc1cccc(OCC(O)CN2CCN(c3ccccn3)CC2)c1C (stereo not given)	2%	19%	-21%[57.1 µM]	79µM*	45µM*	·
Clc1ccccc1OCCn1ccnc1	45µM*	3%	79µM*	4.5µM*	10µM*	·
CN(C)CC[C@@](O)(c1ccccc1)c1ccccc1Cl	·	23%	·	·	-1%[12.7 µM]	·
Cc1ccc(-c2cc(C(=O)Nc3c(C(=O)c4ccc(C)c(F)c4)oc4ccccc34)no2)cc1	45%	-16%	-15%	0%	2%[59 µM]	·
Cc1ccc2c(c1)nnn2C1CCN(S(=O)(=O)c2ccc(C(=O)N(C)C3CCCCC3)cc2)CC1	5%	-1%	-3%	?	56µM*	1%
O=C(O)C1Cc2[nH]cnc2C(c2ccccc2O)N1 (stereo not given)	18%	23%	0%	89µM*	17%[59 µM]	4%
Cc1ccc(-n2c(=O)c3c(c4cc(C)ccc4n3C)n(CC(=O)Nc3ccc(F)cc3)c2=O)cc1	-15%	9%	-9%	-17%	-17%[59 µM]	·
CC(C)(C)NC(=S)N1CCC2CC1c1cc(-c3ccc4c(c3)OCO4)ccc12 (stereo not given)	·	16µM*	·	·	·	·
CCOc1ccc(N2C(=O)CS/C2=C(\C(Cl)=C(Cl)Cl)[N+](=O)[O-])cc1	-65%	19%	50µM*	5µM*	32µM*	·
NC(=S)NN=C(c1ccccc1)c1ccccc1	-1%	14%	-32%	?	40µM*	·
CCC(C(=O)Nc1ccc(C(C)C)cc1)n1nc(C)n2c(cc3cc(C)ccc32)c1=O (stereo not given)	5%	-13%	-12%	-20%	5%[59 µM]	·
CC1C(=O)N2CCCc3cc(NS(=O)(=O)c4ccc(F)cc4)cc1c32 (stereo not given)	-13%	16%	-2%	-13%	50µM*	20%
COc1cc(C(=O)Nc2ccc(NC(=O)C(C)C)nc2)cc(OC)c1OC	26%	-1%	79µM*	-22%	?	·
CCN(CC)CCOc1ccccc1OC	?	-10%	-35%	1.3µM*	22µM*!	·
CCCCn1c(-c2csc3c2CCCC3)n[nH]c1=S	-5%	?	-31%	40µM*	?	·
Nc1nc(N2CCCCC2)nc2ccccc12	25%	19%	-4%	-6%	50µM*	5%
Cc1ccc(Cn2cc(S(=O)(=O)c3cccc(Cl)c3)c(=O)c3cc(F)c(N4CCCCC4)cc32)cc1	37%	4%	-3%	-1%	8%[59 µM]	·
O=C1C(Cl)=C(N2CCN(c3ccccc3[N+](=O)[O-])CC2)C(=O)c2ccccc21	8.9µM*	11%	2.5µM*	5µM*	7.9µM*	?
O=C(CSc1nnc(NC(=O)c2c(F)cccc2F)s1)NCc1ccco1	19%	0%	9%	-16%	45µM*	-8%
O=S(=O)(O)CCCS(=O)(=O)O	·	4%	·	·	-43%[12.7 µM]	·
SMILES	HP1b binding inh	GLS inh	BAZ2B inh	JMJD2A Tudor	G9a inh	L3MBTL1 inh
O=C(CCC1N=C2c3ccccc3N=C(SCc3ccccc3F)N2C1=O)NC1CCCCC1 (stereo not given)	21%	7%	-9%	0%	13%[59 µM]	·
COc1ccc(C(=S)N2CCOCC2)cc1OC(=O)c1ccccc1Cl	?	12%	-29%	?	11µM*	·
Cc1ccc2sc(N(CCCN(C)C)C(=O)c3ccco3)nc2c1C	7%	4%	-27%	?	?	·
CCCOc1ccc(/C=c2\sc3nc(-c4ccco4)nn3c2=O)cc1OCC	-14%	1%	-15%	?	?	-23%
CCCOP(=O)(c1ccc(N(C)C)cc1)C(O)c1ccc(Br)cc1 (stereo not given)	9%	-9%	-27%	-14%	-2%	·
O=C(NNC(=O)C1C2CCCCC21)c1coc(=O)c(Br)c1 (stereo not given)	29%	-1%	?	-22%	45µM*	·
NC(C(=O)O)C(O)c1ccc(O)c(O)c1 (stereo not given)	·	31%	·	·	1.1µM*	·
CCOC(=O)c1c[nH]c(=S)n1C	-15%	-9%	-22%	32µM*	22µM*	1%
Cc1noc(-c2ccc(NCc3ccccc3)c([N+](=O)[O-])c2)n1	29%	4%	-2%	-8%	-9%[59 µM]	·
Cc1c(C)n(C)c2ccc(C(=O)NCCCN3CCN(c4ccccc4F)CC3)cc12	?	13%	?	56µM*	45µM*	·
CCOC(=O)CNC(=O)c1cc2c(=O)oc3ccccc3c2s1	26%	-16%	11%	13%	15%[59 µM]	·
COc1cc(C(=S)N2CCOCC2)ccc1OC(=O)c1cc([N+](=O)[O-])cc([N+](=O)[O-])c1	?	6%	-22%	-21%	7.9µM*	16%
COc1ccc(C2/C=C\CN(C(=O)C3CC3)C(Cc3ccccc3)C(=O)N2Cc2ccc(F)cc2)cc1 (stereo not given)	28%	·	·	-20%	·	·
Cc1ccc2[nH]c(CSc3nnc(NC(=O)COc4ccccc4)s3)cc(=O)c2c1	25%[57 µM]	-3%	5%	-12%	-25%[59 µM]	·
Cc1cc2c(s1)c1cnn(Cc3cccc(Cl)c3F)c(=O)c1n2C	·	·	·	-7%	·	·
COc1ccc(NC(=O)c2cc3ccccc3o2)c(OC)c1	42%	1%	8%	-1%	-6%[59 µM]	·
COc1ccc(C2Nc3ccccc3C(=O)N2Cc2ccccc2)cc1COc1ccccc1F (stereo not given)	15%[57 µM]	·	·	2%[57.1 µM]	·	·
